Source: PubChem (National Center for Advancing Translational Sciences (NCATS))
AmpC detergent: qHTS Inhibitors of AmpC Beta-Lactamase (assay with detergent) | P00811 | AmpC hydrolysis of nitrocefin, absorbance 480 nm, 0.01% Triton | Potency, µM (series often up to 114 µM), hits mostly inhibitors | actives 0.041% (n = 370,000) | AID 485294, 2010; also: nearly all actives have a fitted effect of over 25% in size
Target sequence (P00811 whole entry, looked up): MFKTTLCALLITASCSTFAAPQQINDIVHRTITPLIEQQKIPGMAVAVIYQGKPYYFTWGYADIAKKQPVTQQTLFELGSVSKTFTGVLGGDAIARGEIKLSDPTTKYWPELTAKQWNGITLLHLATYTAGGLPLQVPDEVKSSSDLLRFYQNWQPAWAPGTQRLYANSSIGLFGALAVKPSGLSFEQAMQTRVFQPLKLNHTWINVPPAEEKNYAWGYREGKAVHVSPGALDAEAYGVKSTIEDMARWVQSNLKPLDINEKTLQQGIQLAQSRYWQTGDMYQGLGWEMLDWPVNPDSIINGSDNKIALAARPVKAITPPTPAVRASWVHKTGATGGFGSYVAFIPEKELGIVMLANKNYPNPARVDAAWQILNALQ
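AmpC (5.3 nM in the dispensed reagent) in 20 mM phosphate pH 7.0 with 0.01% (detergent screen) or 0.0001% Triton X-100 was preincubated with compounds for 15 min at room temperature. Nitrocefin was then added from an 800 uM solution, and hydrolysis was followed at 480 nm.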
Lassa entry inh: qHTS for Inhibitors of binding or entry into cells for Lassa Virus. Potency, µM (doses to about 37.9 µM), usual class: inhibitors. actives 1.2% (n = 300,000). AID 540256, 2011. Lassa virus pseudotype entry inhibition, cell reporter; calls by dose curve; tested in HEK293 cells; also: nearly all actives have a fitted effect of over 50% in size
AMA1 RON2 block: qHTS for Inhibitors of AMA1-RON; Towards Development of Antimalarial Drug Lead: Primary Screen | Plasmodium falciparum AMA1 (3D7) - RON2 peptide interaction | AlphaScreen AMA1-biotinylated RON2 peptide binding | Potency, µM (series often up to 58.2 µM), usual class: inhibitors | actives 0.2% (n = 360,000) | AID 720542, 2013; also: nearly all actives have a fitted effect of over 45% in size
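AMA1 (3D7) with his tag at 25 nM final met compounds first, then biotinylated RON2 peptide at 25 nM; detection used donor plus acceptor beads, 10 µg/mL apiece, read by AlphaScreen after 30 min at room temperature.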
MARV entry inh: qHTS for inhibitors of binding or entry into cells for Marburg Virus; actives 1.8% (n = 300,000); Potency, µM (titrated, usually from 37.8 µM), most hits filed as inhibitors; Marburg virus pseudotyped entry inhibition, cell reporter; calls by dose curve; tested in HEK293 cells
AmpC no deterg: qHTS Inhibitors of AmpC Beta-Lactamase (assay without detergent). AID 485341, 2010. Potency, µM (titrated, usually from 57.1 µM), most hits filed as inhibitors. AmpC nitrocefin hydrolysis, absorbance 480 nm, 0.0001% Triton. actives 0.52% (n = 330,000); also: nearly all actives have a fitted effect of over 20% in size
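20 mM phosphate pH 7.0 + 0.01% (detergent screen) or 0.0001% Triton X-100; 5.3 nM AmpC reagent; cpd preinc 15 min RT; nitrocefin (800 uM stock) to start; A480 q20 s × 4 min; Activity was normalised to no-enzyme and no-compound control wells.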
Each line names hits and unclear results; the compound was inactive in the other large screens. Only some compounds are listed: those with a hit (about 2.3% of all), similar ones and a draw of the others. Unless noted, calls follow the shape of the dose curve; as a rule, active = well fitted curve in the direction sought with a large enough effect; inconclusive = small, poorly fitted or top-dose-only effect, or another doubt; inactive = no such curve, though single readings can be large; an effect the other way counts as inactive or inconclusive.

COc1ccccc1C(=O)Nc1nnc(-c2ccco2)s1	MARV entry inh inconclusive
Oc1ccc(CN2CCc3ccccc3C2)c2cccnc12	Lassa entry inh 2.6µM, MARV entry inh 3.3µM (no result: AmpC no deterg)
COc1ccc(N(C(=O)CCl)C(C(=O)NCCc2ccccc2)c2cccs2)cc1Cl (configuration not stated)	Lassa entry inh 26µM, MARV entry inh inconclusive
CCCN(Cc1ccccc1)C(=O)Nc1ccc2c(c1)nnn2C	Lassa entry inh 2.6µM, MARV entry inh inconclusive
O=C(OCc1ccc(F)cc1)c1cc2ccccc2cc1O	none (no result: Lassa entry inh, MARV entry inh)
Nc1ccccc1-c1ccc([N+](=O)[O-])cc1	Lassa entry inh inconclusive, MARV entry inh 5.6µM (no result: AmpC detergent, AmpC no deterg)
Fc1ccccc1COc1ccc(Br)cc1CNCC1CCCO1 (configuration not stated)	none (no result: Lassa entry inh, MARV entry inh)
Cc1[nH]c2ccc(-c3nnc(SCC(=O)c4ccc(F)cc4)o3)cc2c1C	AmpC detergent inconclusive, Lassa entry inh 9.2µM
CC(=O)Nc1cc2c(cc1Br)OCCO2	none
CCc1ccc2oc(-c3ccc(C)c(NC(=O)c4ccc(C#N)cc4F)c3)nc2c1	Lassa entry inh inconclusive, MARV entry inh inconclusive (no result: AMA1 RON2 block, AmpC no deterg)
COc1ccc(CN2CCN(Cc3cc(=O)oc4cc(C)ccc34)CC2)c(OC)c1OC	MARV entry inh 14µM
N/C(Cc1ccc(Cl)cc1)=N\OC(=O)c1cccc2ccccc12	Lassa entry inh 12µM, MARV entry inh inconclusive
CCCCc1nn2c(=O)cc(COC(=O)c3cccs3)nc2s1	Lassa entry inh inconclusive (no result: AMA1 RON2 block, MARV entry inh, AmpC no deterg)
NC(C(=O)O)C(O)c1ccc(O)c(O)c1 (configuration not stated)	Lassa entry inh inconclusive, MARV entry inh 1.3µM (no result: AmpC detergent, AMA1 RON2 block, AmpC no deterg)
O=C(Cc1n[nH]c(=O)c2ccccc12)OCc1c(Cl)cccc1Cl	AmpC detergent inconclusive, Lassa entry inh 0.63µM, MARV entry inh 0.52µM
Cc1ccccc1C(=O)Nc1nnc(-c2ccco2)s1	Lassa entry inh 4.1µM, MARV entry inh 1.3µM
O=[N+]([O-])c1ccc(Nc2ccccc2)cc1	none
Cc1onc(-c2c(F)cccc2Cl)c1C(=O)N[C@@H]1C(=O)N2C(C(=O)O)C(C)(C)S[C@H]12 (some centres not stated)	AmpC detergent 2.5µM (no result: Lassa entry inh, MARV entry inh, AmpC no deterg)
O=C(c1cccs1)N1C[C@H](O)[C@H](n2cc(C3CC3)nn2)C[C@@H]1c1ccc(Cl)cc1	none (no result: AmpC detergent, AMA1 RON2 block, MARV entry inh, AmpC no deterg)
CN(C)S(=O)(=O)c1ccc(C(=O)Nc2cc(S(=O)(=O)Nc3ccccc3Cl)ccc2N2CCCCC2)cc1	Lassa entry inh 5.2µM, AmpC no deterg 3.2µM
Cc1c(/C=N/NC(=O)CNc2ccccc2)c2ccccn2c1C(=O)c1ccc(Cl)cc1	Lassa entry inh inconclusive, MARV entry inh inconclusive, AmpC no deterg 2.5µM
Cc1cccc(OCCCCn2nnc3sc4c(c3c2=O)CCC(C)C4)c1 (configuration not stated)	Lassa entry inh inconclusive (no result: AMA1 RON2 block, AmpC no deterg)
CCN(CC)CCN1C(=O)c2cccc3cc(N)cc(c23)C1=O	MARV entry inh 10µM
O=C(OCc1ccc(F)cc1)c1ccc2c(c1)-c1ccccc1C2=O	Lassa entry inh 1.1µM
CC[C@@]1(C)Cc2c(sc3c2c(=O)n(C)c2nnc(SCc4ccccc4)n32)CO1	none (no result: AmpC detergent, Lassa entry inh, AMA1 RON2 block, AmpC no deterg)
CN(c1ccccc1)c1ccc(/C=C(\C#N)c2nnc3n2CCCCC3)cc1[N+](=O)[O-]	AmpC detergent inconclusive, Lassa entry inh 7.1µM, AMA1 RON2 block inconclusive, MARV entry inh inconclusive
CCOc1ccccc1N(CC)C(=O)c1ccc2c(=O)n3c(nc2c1)CCCCC3	AmpC detergent inconclusive, MARV entry inh 8.9µM
COc1ccc(/C=c2/sc3n(c2=O)C(c2ccccc2OC)C2=C(N=3)c3ccccc3CC2)cc1O (configuration not stated)	MARV entry inh 23µM
Nc1ccc(O)cc1C(=O)OCC(=O)c1ccc(C2CCCCC2)cc1	Lassa entry inh inconclusive, MARV entry inh inconclusive
Cc1onc(-c2c(F)cccc2Cl)c1C(=O)NCc1ccccc1	none (no result: Lassa entry inh, MARV entry inh)
CCC(C)(C)NC(=O)C(c1ccc(C)cc1)N(Cc1cccs1)C(=O)c1ccc2c(c1)OCCO2 (configuration not stated)	Lassa entry inh inconclusive, MARV entry inh 15µM
COc1ccccc1N1CCN(Cc2cc(=O)oc3cc(C)ccc23)CC1	Lassa entry inh inconclusive (no result: AmpC detergent, MARV entry inh, AmpC no deterg)
Cc1ccc(-n2nnnc2-c2cnn(-c3ccc(F)cc3)c2C(F)(F)F)cc1	Lassa entry inh 15µM, MARV entry inh inconclusive
Cc1ccc(C)n1-c1nn(S(=O)(=O)c2ccccc2)c2cccc(F)c12	MARV entry inh inconclusive
CCCCCCOC(=O)C[N+](C)(C)CCOC1CC2CCC1(C)C2(C)C (configuration not stated)	AmpC no deterg inconclusive
Nc1nc(CN2CCCCCC2)nc(Nc2ccc(F)cc2)n1	none
Brc1ccc(CNc2cc3c(cc2Br)OCCO3)cc1	AMA1 RON2 block 13µM
Nc1ccc(-c2ccc(N)c([N+](=O)[O-])c2)cc1[N+](=O)[O-]	none
CCOC(=O)c1ccc(N2C(=O)C3CCCN3C2=S)cc1 (configuration not stated)	AmpC detergent inconclusive, AMA1 RON2 block 35µM (no result: Lassa entry inh, MARV entry inh)
CCN(CC)c1ccc(C(=O)NCc2ccc3c(c2)CCN3C(=O)c2ccc(F)cc2)cc1	none (no result: AMA1 RON2 block, MARV entry inh, AmpC no deterg)
O=C1c2cccc3cc([N+](=O)[O-])cc(c23)C(=O)N1CCN1CCCC1	Lassa entry inh inconclusive, MARV entry inh 4µM
Cc1cc(C)c(S(=O)(=O)N2CCN(CCN3C(=O)c4cccc5cccc(c45)C3=O)CC2)cc1[N+](=O)[O-]	AmpC detergent inconclusive (no result: AMA1 RON2 block)
Cn1nnc2cc(NC(=O)Nc3ccccc3F)ccc21	none (no result: AmpC detergent, Lassa entry inh, MARV entry inh, AmpC no deterg)
CCCCN1C(=O)N(C)C2NC(=O)NC21 (configuration not stated)	Lassa entry inh inconclusive
COc1ccc(C(=O)OCC(=O)c2ccc(C3CCCCC3)cc2)cc1	Lassa entry inh 2.2µM, MARV entry inh inconclusive
COc1ccc([C@@H]2NC3=C(CCC3)[C@@]3(C#N)C(OC)(OC)N=C(N)[C@]23C#N)cc1	none (no result: AmpC detergent, Lassa entry inh, AMA1 RON2 block, AmpC no deterg)
CC(C)(C)OC(=O)NCCc1nnc(S(=O)(=O)Cc2ccc(Cl)cc2Cl)o1	AmpC detergent inconclusive, MARV entry inh inconclusive, AmpC no deterg 0.32µM
CN1CC=C2C(C#N)=C(N)C(C#N)(C#N)[C@H](c3ccncc3)[C@H]2C1	none (no result: AmpC detergent, Lassa entry inh, AMA1 RON2 block, AmpC no deterg)
CC(C)C(=O)NC(c1ccco1)c1ccc2cccnc2c1O (configuration not stated)	Lassa entry inh inconclusive, AMA1 RON2 block 20µM, MARV entry inh inconclusive
Nc1cc2c3c(cccc3c1)C(=O)N(CCN1CCCC1)C2=O	Lassa entry inh inconclusive, MARV entry inh 6.3µM
